{
  "source": "ChEMBL document CHEMBL3988442",
  "about": "“University of Dundee, Small-Polar-MMV Screening Library” (2021)",
  "data": [
    {"biological_target": "Shiga toxin 2 (Escherichia coli O157:H7) (UniProt P09385+P09386)", "experiment": "E. coli 0.157:H7 Shiga Toxin SOP - stx2 screening assay", "assay_type": "functional", "set-up": "scale not given: direction of the effect not stated beside the values", "conditions": "30 µM", "units": {"Percent Effect": "%"}, "values": [
      {"compound": "Cn1cc2c(n1)C(CNC(=O)Cc1ccsc1)OCC2", "note": "(stereo not given)", "Percent Effect": -23.6},
      {"compound": "Cc1cc(C(=O)NCCn2nc3ccccn3c2=O)[nH]n1", "Percent Effect": -43.7},
      {"compound": "CC(C)Nc1nc(N2CCOCC2)nc2c1CN(CC(=O)N(C)C)CC2", "Percent Effect": -23.6},
      {"compound": "CNC(=O)CS(=O)(=O)C1CCN(S(=O)(=O)c2ccccc2Br)CC1", "Percent Effect": -14},
      {"compound": "CCCN1CCC(N(Cc2ncc(C)o2)C(C)=O)C1", "note": "(stereo not given)", "Percent Effect": 2.8},
      {"compound": "CCc1cnc2c(c1NCc1ccncc1)c(=O)n(C)c(=O)n2C", "Percent Effect": -7.71},
      {"compound": "CN(CC(=O)NCc1ccccn1)CC1CCCN1c1cccnn1", "note": "(stereo not given)", "Percent Effect": -17.5},
      {"compound": "Cc1ncsc1C(=O)N(Cc1cccnc1)C1CC1", "Percent Effect": 5.93},
      {"compound": "COc1ccc(Br)c(C(=O)NCC2CCN(C(=O)c3ccoc3)CC2)c1", "Percent Effect": 0.84},
      {"compound": "Cc1ccc(CNC(=O)NCCCn2nc3ccccn3c2=O)s1", "Percent Effect": 0.512},
      {"compound": "Cc1cccc(C(=O)NCCCN2CCN(c3ccccc3)CC2)c1", "Percent Effect": -54},
      {"compound": "Cc1cc(C2CCCN2Cc2ccn(C)c(=O)c2)no1", "note": "(stereo not given)", "Percent Effect": 8.31},
      {"compound": "O=C(NCC(O)c1cccc(F)c1)c1cccnc1O", "note": "(stereo not given)", "Percent Effect": -19},
      {"compound": "CN1Cc2c(C(=O)Nc3cccnc3)ncn2-c2ccccc2S1(=O)=O", "Percent Effect": 6.47},
      {"compound": "COc1ccccc1CN1CC[C@H]2C[C@@H](C(=O)N3CCCC3)O[C@H]2C1", "Percent Effect": -13.2},
      {"compound": "COC(=O)c1ccc(N2CCN(C(=O)c3cnn(C)c3)C(C)C2)cc1", "note": "(stereo not given)", "Percent Effect": -15.2},
      {"compound": "Cc1cc(-c2nn(C)c(Cl)c2CN2CCOCC2CC(=O)O)no1", "note": "(stereo not given)", "Percent Effect": 19.9},
      {"compound": "Cc1noc(CN2CCC(c3ccnn3CCO)CC2)n1", "Percent Effect": 4.21},
      {"compound": "COCC(=O)N1CCCC1c1cc(Nc2nnc(C)s2)nc(C)n1", "note": "(stereo not given)", "Percent Effect": -14.2},
      {"compound": "COc1cc(C)nc(N2CCN(C(=O)c3ccc[nH]3)CC2)n1", "Percent Effect": 11.2},
      {"compound": "CC(C)C(C(=O)N1CCC(Nc2cccnn2)CC1)n1cncn1", "note": "(stereo not given)", "Percent Effect": 12.4},
      {"compound": "CCOc1cccc2c1OCC(C(=O)NS(=O)(=O)c1ccc(Cl)cc1)=C2", "Percent Effect": 17},
      {"compound": "Cc1nc(CN2CCCC(N(C)CCc3ccncc3)C2)no1", "note": "(stereo not given)", "Percent Effect": 22.9},
      {"compound": "Cc1cnc(CN(C)C2CCN(Cc3ccccc3C#N)C2)o1", "note": "(stereo not given)", "Percent Effect": -34.4},
      {"compound": "CN1CCN(c2ncc3c(=O)n(-c4cccc(F)c4)c(=O)[nH]c3n2)CC1", "Percent Effect": -20.7},
      {"compound": "O=C(CCCNc1ncccn1)N1CCCC(n2cccn2)C1", "note": "(stereo not given)", "Percent Effect": 1.16},
      {"compound": "Cc1ccccc1S(=O)(=O)NC(=O)CSc1ccc2c(c1)OCCO2", "Percent Effect": -0.0455},
      {"compound": "CCCc1cc(NC2CCc3ncnn3C2)n2ncnc2n1", "note": "(stereo not given)", "Percent Effect": 1.41},
      {"compound": "Cc1[nH]ccc1C(=O)N1CCC(c2nnc(Cn3ccnc3)n2C)CC1", "Percent Effect": -20.6},
      {"compound": "CN(C)C(=O)NC[C@H]1OC[C@@H]2CCN(Cc3ccoc3)C[C@@H]21", "Percent Effect": -22.6},
      {"compound": "CS(=O)(=O)NCC1CCCN(C(=O)c2cc3ccccc3o2)C1", "note": "(stereo not given)", "Percent Effect": -22},
      {"compound": "CCCc1n[nH]c(C2CN(C(=O)c3ccco3)CCO2)n1", "note": "(stereo not given)", "Percent Effect": 8.05},
      {"compound": "O=C(Cn1cnnn1)N1CCCCC1Cn1cccn1", "note": "(stereo not given)", "Percent Effect": 9.78},
      {"compound": "Cc1ccc(-c2noc(CN3CCOC(Cn4cncn4)C3)n2)cc1", "note": "(stereo not given)", "Percent Effect": 5.98},
      {"compound": "CNc1cc(CNC(=O)c2ccccn2)nc(-c2ccncc2)n1", "Percent Effect": 5.89},
      {"compound": "CCc1c(C)sc(NC(=O)CN2CCN(CC)CC2)c1C(=O)OC", "Percent Effect": -31.3},
      {"compound": "CCn1cc(CN2C[C@@H]3CCCN3C[C@@H]2CCSC)c(C)n1", "Percent Effect": 5.06},
      {"compound": "O=C(Cc1cccc(F)c1)NCCNCc1ccco1", "Percent Effect": 3.74},
      {"compound": "Cc1ccc(N2CCCN(C(=O)C3(C#N)CCCCC3)CC2)nn1", "Percent Effect": 4.54},
      {"compound": "COc1cc(C)nc(N2CCN(C(=O)CCc3nccs3)CC2)n1", "Percent Effect": -3.5}
    ]}
  ]
}
